How the values were obtained:
Settings in all cases: concentration: 1 μM, replicates: in singlicate; n = 1
[1] = system: STK36
[2] = system: STK39
[3] = system: SYK
[4] = system: SgK110
[5] = system: T1, TAK1
T1 construct: gene MAP3K7

[6] = system: TAOK1
[7] = system: TAOK2
[8] = system: TAOK3
[9] = system: TBK1
[10] = system: TEC
[11] = system: TESK1
[12] = system: TGFBR1
[13] = system: TGFBR2
[14] = system: TIE1
[15] = system: T2, TIE2
T2 construct: gene TEK

[16] = system: TLK1
[17] = system: TLK2
[18] = system: TNIK
[19] = system: TNK1
[20] = system: TNK2
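Note: KINOMEscan kinase panel screen.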

Compound | %Inh [1] [%] | %Inh [2] [%] | %Inh [3] [%] | %Inh [4] [%] | %Inh [5] [%] | %Inh [6] [%] | %Inh [7] [%] | %Inh [8] [%] | %Inh [9] [%] | %Inh [10] [%] | %Inh [11] [%] | %Inh [12] [%] | %Inh [13] [%] | %Inh [14] [%] | %Inh [15] [%] | %Inh [16] [%] | %Inh [17] [%] | %Inh [18] [%] | %Inh [19] [%] | %Inh [20] [%]
Nc1cccc(-c2ccc3c(N)n[nH]c3c2)c1 [GSK2193613] | 0 | 0 | 22 | 0 | 0 | 69 | 4 | 29 | 0 | 0 | 29 | 0 | 0 | 6 | 0 | 3 | 0 | 93.2 | 0 | 13
N#Cc1cnc2cc(-c3cnc(CNCCN4CCOCC4)s3)ccc2c1Nc1ccc(Oc2ccccc2)cc1 [GW664114] | 7 | 0 | 82 | 0 | 12 | 0 | 0 | 0 | 34 | 88 | 6 | 6 | 0 | 11 | 6 | 21 | 11 | 92.9 | 99 | 94.6
CN1CCN(Cc2ccc(NC(=O)Nc3ccc(N(C)c4ccnc(Nc5ccc(CS(C)(=O)=O)cc5)n4)cc3)cc2)CC1.Cl [GW827654] | 49 | 36 | 84 | 0 | 89 | 13 | 0 | 0 | 30 | 9 | 0 | 25 | 81 | 96.9 | 80 | 25 | 0 | 90.9 | 20 | 97.7
Cc1cc(-c2ccnc(Nc3cccc(C#N)c3)n2)cc(C)c1O [GSK1440913] | 38 | 8 | 83 | 0 | 54 | 77 | 22 | 42 | 35 | 19 | 47 | 0 | 0 | 74 | 0 | 16 | 0 | 68 | 0 | 18
COc1cccc(NC(=O)NCCNc2ccnc(Nc3ccc(F)cc3)n2)c1 [GSK1379879] | 0 | 1 | 20 | 0 | 0 | 0 | 0 | 0 | 13 | 0 | 40 | 26 | 0 | 1 | 0 | 0 | 0 | 0 | 0 | 9
COc1cccc(C2=C(Nc3cccc(O)c3)C(=O)NC2=O)c1 [SB-390771] | 0 | 8 | 22 | 18 | 100 | 10 | 36 | 9 | 30 | 7 | 34 | 19 | 0 | 0 | 0 | 29 | 33 | 0 | 0 | 15
O=C(Nc1n[nH]c2cc(-c3cccs3)ccc12)C1CC1 [SB-731284] | 0 | 0 | 0 | 0 | 23 | 61 | 0 | 34 | 47 | 0 | 0 | 0 | 0 | 0 | 7 | 0 | 0 | 56 | 0 | 0
CN(c1ccc(F)c(NC(=O)c2cccc(OC(C)(C)C#N)c2Cl)c1)c1ccc2nc(NC(=O)C3CC3)sc2n1 | 3 | 12 | 0 | 0 | 19 | 49 | 0 | 0 | 7 | 6 | 6 | 3 | 0 | 67 | 0 | 2 | 0 | 95.6 | 42 | 0
Cc1ccc(NC(=O)c2cccc(N3CCCCC3)c2)cc1-c1ccc(C(=O)NCC2CC2)cc1 [GSK1917008] | 0 | 0 | 20 | 0 | 0 | 8 | 0 | 12 | 0 | 0 | 0 | 24 | 9 | 1 | 0 | 4 | 0 | 2 | 6 | 16
CSc1ccc(NC2=C(c3ccc(Cl)cc3)C(=O)NC2=O)cc1 [SB-317658] | 15 | 0 | 3 | 0 | 39 | 18 | 0 | 0 | 0 | 0 | 20 | 38 | 23 | 42 | 17 | 8 | 18 | 0 | 41 | 0
CC(C)NCC(Cc1ccccc1)NC(=O)c1cc(Br)c(-c2ccnc3[nH]ccc23)s1.Cl.Cl (stereo not drawn) [GSK1383281] | 0 | 0 | 0 | 73 | 0 | 41 | 0 | 0 | 20 | 0 | 47 | 1 | 0 | 69 | 0 | 8 | 13 | 5 | 0 | 0
CN(C)CCOc1ccc(-c2cc(-c3ccc(Cl)c(O)c3)c(-c3ccncc3)[nH]2)cc1.Cl.Cl [SB-684387] | 63 | 33 | 2 | 0 | 32 | 0 | 1 | 0 | 28 | 0 | 19 | 54 | 75 | 4 | 39 | 16 | 7 | 33 | 28 | 15
Cc1ccccc1CC(=O)N1CCc2cc(-c3cn(C)c4ncnc(N)c34)ccc21 [GSK2603346] | 0 | 13 | 0 | 0 | 6 | 0 | 0 | 0 | 5 | 0 | 45 | 0 | 3 | 87 | 48 | 0 | 0 | 0 | 0 | 27
COc1ccc(NC(=O)c2ccoc2)cc1-c1ccc(C(=O)NCC2CC2)cc1 [GW810437] | 0 | 10 | 12 | 36 | 18 | 23 | 24 | 15 | 8 | 0 | 6 | 37 | 0 | 0 | 5 | 2 | 12 | 21 | 16 | 0
CCn1c(-c2nonc2N)nc2c(-c3ccccc3)ncc(OCCCN)c21.O=C(O)C(F)(F)F.O=C(O)C(F)(F)F [GSK260205] | 0 | 7 | 19 | 0 | 0 | 0 | 0 | 0 | 5 | 0 | 0 | 76 | 0 | 70 | 41 | 1 | 0 | 85 | 1 | 8
COc1ccc(C)c(Nc2ccnc(Nc3ccc(-c4cnc[nH]4)cc3)n2)c1.Cl [GW784041] | 36 | 0 | 16 | 0 | 0 | 0 | 3 | 0 | 49 | 7 | 21 | 39 | 34 | 0 | 36 | 0 | 0 | 9 | 44 | 36
Nc1ncc(-c2cn[nH]c2)c2scc(-c3ccc4c(c3)CCN4C(=O)Cc3ccccc3)c12 [GSK2593067] | 0 | 0 | 25 | 0 | 0 | 0 | 0 | 0 | 1 | 4 | 59 | 0 | 0 | 97.4 | 83 | 0 | 0 | 69 | 45 | 79
Cc1nn2c(=O)cc(N3CCO[C@H](C)C3)nc2n1Cc1cccc(Cl)c1Cl [GSK2373693] | 0 | 5 | 19 | 0 | 0 | 0 | 0 | 3 | 0 | 2 | 20 | 0 | 8 | 15 | 2 | 0 | 0 | 0 | 0 | 10
Cc1cc(-c2c(-c3ccc(F)cc3)ncn2CCCN2CCOCC2)nc(N)n1 [SB-222517] | 18 | 7 | 26 | 40 | 3 | 0 | 38 | 0 | 42 | 0 | 14 | 0 | 0 | 27 | 20 | 0 | 34 | 0 | 26 | 0
CCn1cnc2c(NCc3ccccc3)ncnc21 [SKF-96418] | 0 | 16 | 0 | 0 | 0 | 0 | 27 | 0 | 17 | 0 | 15 | 25 | 0 | 0 | 0 | 0 | 1 | 0 | 2 | 0
COc1cc(Nc2nccc(N3CCC(NS(=O)(=O)c4ccc(NC(C)=O)cc4)CC3)n2)cc(OC)c1OC [GSK1379825] | 62 | 0 | 37 | 0 | 0 | 0 | 0 | 0 | 26 | 0 | 71 | 61 | 0 | 63 | 63 | 0 | 0 | 22 | 6 | 76
